Data from the supplement of paper PMC6522484.
Several values for one entry are separate records, joined by “and”; a condition that tells them apart may be missing. Equal values may be shown once. ± gives the standard deviation of the averaged measurements.

What follows are compounds tested on SW480 (assay: TCF/Wnt firefly luciferase reporter signal relative to plate median (fraction of plate median); higher = higher Wnt reporter signal). Conditions: 5 µM; treatment time 24 h; reporter: 7TFP.
Procedure, shortened: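 Two independent replicates were averaged for each reported value. Library compounds were applied at a final 5 µM for 24 h to colorectal cancer cell lines stably expressing lentiviral TCF/Wnt firefly luciferase reporters. Firefly luciferase or CellTiterGlo luminescence from each well was normalised to the plate median.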

O=c1[nH]cnc2nc[nH]c12 and C/C=C1\[C@H]2C=C(C)C[C@]1(N)c1ccc(=O)[nH]c1C2 are the same in “TCF/Wnt firefly luciferase reporter signal” value: 1 for the first, 1 ± 0.16 for the second.

O=C(Nc1ccccc1)Nc1ccccc1 and CN(C)CCC=C1c2ccccc2CCc2ccccc21 are within error of each other in “TCF/Wnt firefly luciferase reporter signal” value: 1.01 ± 0.04 for the first, 0.963 ± 0.046 for the second.

COc1ccc2c(c1)c(CC(=O)O)c(C)n2C(=O)c1ccc(Cl)cc1 and COc1ccc2oc3ccccc3c(=O)c2c1 are the same in “TCF/Wnt firefly luciferase reporter signal” value: 1.1 ± 0.014 for the first, 1.1 ± 0.078 for the second.

CC(=O)O[C@@H]1CC2C(C)(C)C(=O)C3OC3[C@]2(C)C2CC[C@@]3(C)[C@H](c4ccoc4)OC(=O)C4OC43[C@@]21C (some centres undefined) and COC(=O)C[C@H]1C(C)(C)[C@@H](OC(C)=O)[C@@H]2CC3=C4CC(=O)O[C@@H](c5ccoc5)[C@]4(C)CC[C@@H]3[C@@]1(C)C2=O are within error of each other in “TCF/Wnt firefly luciferase reporter signal” value: 0.864 ± 0.078 for the first, 0.95 ± 0.041 for the second.

First: CC(=O)Oc1c(-c2ccccc2)oc2c(CC=C(C)C)c3c(c(OC(C)=O)c2c1=O)C=CC(C)(C)O3
Second: COc1ccc(-c2oc3ccccc3c(=O)c2O)cc1OC
The “TCF/Wnt firefly luciferase reporter signal” value of the first is lower: 0.972 ± 0.036 for the first, 1.18 ± 0.028 for the second.

CCCC(=O)O[C@]1(C(=O)CO)CC[C@H]2[C@@H]3CCC4=CC(=O)CC[C@]4(C)[C@H]3[C@@H](O)C[C@@]21C and CCC(=O)O[C@H]1CC[C@H]2[C@@H]3CCc4cc(O)ccc4[C@H]3CC[C@]12C are within error of each other in “TCF/Wnt firefly luciferase reporter signal” value: 0.956 ± 0.0057 for the first, 0.994 ± 0.052 for the second.

Compared with NC(=O)c1cccnc1, CCCc1ncc(C[n+]2ccccc2C)c(N)n1 is lower in “TCF/Wnt firefly luciferase reporter signal” value: 1.15 ± 0.11 for the first, 0.987 ± 0.011 for the second.

CCOC(N)=O and CC(C)NCC(O)COc1ccc(CC(N)=O)cc1 (centres undefined) are within error of each other in “TCF/Wnt firefly luciferase reporter signal” value: 0.982 ± 0.054 for the first, 1.07 ± 0.064 for the second.

Compared with COc1c(O)cc(O)cc1O, O=c1c(-c2ccc(O)cc2)coc2cc(O)cc(O)c12 is higher in “TCF/Wnt firefly luciferase reporter signal” value: 1.03 ± 0.042 for the first, 1.12 for the second.

COc1ccc2ccc(=O)oc2c1CC=C(C)C and COc1ccc([C@H]2Oc3cc(OC)cc(OC)c3C[C@H]2O)cc1 are within error of each other in “TCF/Wnt firefly luciferase reporter signal” value: 0.99 ± 0.071 for the first, 1.03 ± 0.052 for the second.

O=C(/C=C/c1ccccc1)c1ccc(O[C@@H]2O[C@H](CO)[C@@H](O)[C@H](O)[C@H]2O)cc1O and O=c1c(-c2ccccc2)coc2cc(O)cc(O)c12 are within error of each other in “TCF/Wnt firefly luciferase reporter signal” value: 1.13 ± 0.057 for the first, 1.04 ± 0.18 for the second.

CCn1cc(C(=O)O)c(=O)c2cc(F)c(N3CCN(C)CC3)cc21 and CN1CCN(CC/C=C2/c3ccccc3Sc3ccc(S(=O)(=O)N(C)C)cc32)CC1 are within error of each other in “TCF/Wnt firefly luciferase reporter signal” value: 1.05 ± 0.078 for the first, 0.983 ± 0.17 for the second.

CNCc1ccccc1 and Cc1ccc(Cl)c(Nc2ccccc2C(=O)O)c1Cl are within error of each other in “TCF/Wnt firefly luciferase reporter signal” value: 1.045 ± 0.0071 for the first, 1.05 ± 0.064 for the second.

COC(=O)C[C@H]1C(C)(C)[C@@H](O)[C@@H]2CC3=C4CC(O)O[C@@H](c5ccoc5)[C@]4(C)CCC3[C@@]1(C)C2=O (stereo partly drawn) [3,16-DIDEOXYMEXICANOLIDE-3beta-DIOL] and C[C@@H]1CC(=O)O[C@H](C)Cc2cc(O)cc(O)c2C(=O)O[C@H](C)CC(=O)O[C@H](C)Cc2cc(O)cc(O)c2C(=O)O[C@H](C)CC(=O)O1 are within error of each other in “TCF/Wnt firefly luciferase reporter signal” value: 0.896 ± 0.076 for the first, 0.918 ± 0.042 for the second.

Compared with CCC(=O)NCC[C@@H]1CCc2ccc3c(c21)CCO3, COCCCOc1cc(C[C@@H](C[C@H](NC(=O)OC(C)(C)C)[C@@H]2C[C@@H](C(C)C)C(=O)O2)C(C)C)ccc1OC [Borrelidin derivative (C30H49NO7)] is higher in “TCF/Wnt firefly luciferase reporter signal” value: 0.91 ± 0.023 for the first, 0.9975 ± 0.0035 for the second.

CCOc1ccc2c(c1)C(C)=CC(C)(C)N2 and COc1cc(Cc2cnc(N)nc2N)cc(OC)c1OC are within error of each other in “TCF/Wnt firefly luciferase reporter signal” value: 0.899 ± 0.056 for the first, 0.831 ± 0.17 for the second.

Compared with CO[C@H]1C[C@@H]2CC[C@@H](C)[C@@](O)(O2)C(=O)C(=O)N2CCCC[C@H]2C(=O)O[C@H]([C@H](C)C[C@@H]2CC[C@@H](O)[C@H](OC)C2)CC(=O)[C@H](C)/C=C(\C)[C@@H](O)[C@@H](OC)C(=O)[C@H](C)C[C@H](C)/C=C/C=C/C=C/1C, COC(=O)[C@H]1[C@H]2C[C@H]3c4[nH]c5cc(OC)ccc5c4CCN3C[C@H]2C[C@@H](OC(=O)c2cc(OC)c(OC)c(OC)c2)[C@@H]1OC is lower in “TCF/Wnt firefly luciferase reporter signal” value: 1.2 ± 0.21 for the first, 0.9565 ± 0.0021 for the second.

CC[N+](CC)(CC)CCOc1cccc(OCC[N+](CC)(CC)CC)c1OCC[N+](CC)(CC)CC and CC(=O)c1oc2c(C)c3oc(=O)cc(C)c3cc2c1C [2-Acetyl-3,5,9-trimethylfuro[3,2-g]-chromen-7-one (VFT-04)] are within error of each other in “TCF/Wnt firefly luciferase reporter signal” value: 0.873 ± 0.21 for the first, 1.12 ± 0.078 for the second.

CC=CC1=C(C(=O)O)N2C(=O)[C@@H](NC(=O)[C@H](N)c3ccc(O)cc3)[C@H]2SC1 and CC1=C(/C=C/C(C)=C/C=C/C(C)=C/C=C/C=C(C)/C=C/C=C(C)/C=C/C2=C(C)C(=O)CCC2(C)C)C(C)(C)CCC1=O [CANTHAXANTHIN (euglenanone)] are the same in “TCF/Wnt firefly luciferase reporter signal” value: 1.17 ± 0.064 for the first, 1.17 ± 0.014 for the second.

NCCc1ccc(O)c(O)c1 was tested, and the “TCF/Wnt firefly luciferase reporter signal” value was 0.963 and 0.967.
